Reference: PubChem BioAssay (NCATS)
Inconclusive results are not listed. Where a call stands in place of a potency, no number is given. Unmarked numbers belong to inactive results. Calls of active or inactive are those of the source. The call rests on the fitted dose curve; in most records, active means well fitted inhibition curve with a large enough effect; inconclusive means small, poorly fitted or top-dose-only effect; inactive means flat fitted curve, though single readings scatter.

Assays:
[1] = qHTS profiling for inhibitors of Plasmodium falciparum proliferation (AID 504749); further: nearly all actives have a fitted effect of over 60% in size; settings: P. falciparum in erythrocytes, SYBR Green DNA, 72 h
Method in brief: (§1)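 P. falciparum-infected erythrocytes (0.3% parasitemia, 2.5% hematocrit final) were exposed to compounds for 72 h at 37 C in 5% CO2, then lysed with SYBR Green buffer overnight at room temperature; parasite DNA fluorescence was normalized to artemisinin and DMSO controls.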

3D7 = assay: as above; settings: P. falciparum in erythrocytes, SYBR Green DNA, 72 h; series mostly up to 28.7 µM
Method in brief: as §1

7G8 = assay: as above; settings: P. falciparum in erythrocytes, SYBR Green DNA, 72 h; series mostly up to 28.7 µM
Method in brief: as §1

AA1029 = assay: as above; settings: P. falciparum in erythrocytes, SYBR Green DNA, 72 h; series mostly up to 28.7 µM
Method in brief: as §1

AS120 = assay: as above; settings: P. falciparum in erythrocytes, SYBR Green DNA, 72 h; series mostly up to 28.7 µM
Method in brief: as §1

ATS189 = assay: as above; settings: P. falciparum in erythrocytes, SYBR Green DNA, 72 h; series mostly up to 28.7 µM
Method in brief: as §1

ATS95 = assay: as above; settings: P. falciparum in erythrocytes, SYBR Green DNA, 72 h; series mostly up to 28.7 µM
Method in brief: as §1

C2A = assay: as above; settings: P. falciparum in erythrocytes, SYBR Green DNA, 72 h; series mostly up to 28.7 µM
Method in brief: as §1

CP185 = assay: as above; settings: P. falciparum in erythrocytes, SYBR Green DNA, 72 h; series mostly up to 28.7 µM
Method in brief: as §1

CP191 = assay: as above; settings: P. falciparum in erythrocytes, SYBR Green DNA, 72 h; series mostly up to 28.7 µM
Method in brief: as §1

CP192 = assay: as above; settings: P. falciparum in erythrocytes, SYBR Green DNA, 72 h; series mostly up to 28.7 µM
Method in brief: as §1

CP194 = assay: as above; settings: P. falciparum in erythrocytes, SYBR Green DNA, 72 h; series mostly up to 28.7 µM
Method in brief: as §1

[2] = at 28.7 µM (top of the series), parasite line A
[3] = at 28.7 µM (top of the series), parasite line B
Potency means the concentration at half of the fitted maximal effect.

## C[N+](C)(C)CCOC(=O)C(O)(c1ccccc1)c1ccccc1
[1]; [2]
  activity, negative = inhibition: 12.8%
[1]; [3]
  activity, negative = inhibition: 7.74%
3D7
  Potency: inactive
7G8
  Potency: inactive
AA1029
  Potency: inactive
AS120
  Potency: inactive
ATS189
  Potency: inactive
ATS95
  Potency: inactive
C2A
  Potency: inactive
CP185
  Potency: inactive
CP191
  Potency: inactive
CP192
  Potency: inactive
CP194
  Potency: inactive

## COP(=S)(OC)Oc1ccc(Sc2ccc(OP(=S)(OC)OC)cc2)cc1
[1]; [2]
  activity, negative = inhibition: 7.58%
[1]; [3]
  activity, negative = inhibition: 4.24%
3D7
  Potency: inactive
7G8
  Potency: inactive
AA1029
  Potency: inactive
AS120
  Potency: inactive
ATS189
  Potency: inactive
ATS95
  Potency: inactive
C2A
  Potency: inactive
CP185
  Potency: inactive
CP191
  Potency: inactive
CP192
  Potency: inactive
CP194
  Potency: inactive

## C[C@]12C=CC(=O)C=C1CC[C@@H]1[C@@H]2CC[C@@]2(C)[C@H]1CC[C@]2(C)O
[1]; [2]
  activity, negative = inhibition: 0.454%
[1]; [3]
  activity, negative = inhibition: 5.05%
3D7
  Potency: inactive
7G8
  Potency: inactive
AA1029
  Potency: inactive
AS120
  Potency: inactive
ATS189
  Potency: inactive
ATS95
  Potency: inactive
C2A
  Potency: inactive
CP185
  Potency: inactive
CP191
  Potency: inactive

## Cc1ccc(N=CN(C)C=Nc2ccc(C)cc2C)c(C)c1
[1]; [2]
  activity, negative = inhibition: 5.73%
[1]; [3]
  activity, negative = inhibition: 9.78%
3D7
  Potency: inactive
7G8
  Potency: inactive
AA1029
  Potency: inactive
AS120
  Potency: inactive
ATS189
  Potency: inactive
ATS95
  Potency: inactive
C2A
  Potency: inactive
CP185
  Potency: inactive
CP191
  Potency: inactive
CP192
  Potency: inactive
CP194
  Potency: inactive

## O=c1n(Cl)c(=O)n(Cl)c(=O)n1Cl
[1]; [2]
  activity, negative = inhibition: 0.0387%
[1]; [3]
  activity, negative = inhibition: 2.68%
3D7
  Potency: inactive
7G8
  Potency: inactive
AA1029
  Potency: inactive
AS120
  Potency: inactive
ATS189
  Potency: inactive
ATS95
  Potency: inactive
C2A
  Potency: inactive
CP185
  Potency: inactive
CP191
  Potency: inactive
CP192
  Potency: inactive
CP194
  Potency: inactive

## C[C@]12CC[C@H]3[C@@H](CC=C4C[C@@H](O)CC[C@@]43C)[C@@H]1CC[C@@H]2O
[1]; [2]
  activity, negative = inhibition: 1.98%
[1]; [3]
  activity, negative = inhibition: 6.49%
3D7
  Potency: inactive
7G8
  Potency: inactive
AA1029
  Potency: inactive
AS120
  Potency: inactive
ATS189
  Potency: inactive
ATS95
  Potency: inactive
C2A
  Potency: inactive
CP185
  Potency: inactive
CP191
  Potency: inactive
CP192
  Potency: inactive
CP194
  Potency: inactive

## CC(C)NCC(O)c1ccc(N)c(C#N)c1 (stereo not given)
[1]; [2]
  activity, negative = inhibition: 10.9%
[1]; [3]
  activity, negative = inhibition: -9.32%
3D7
  Potency: inactive
7G8
  Potency: inactive
AA1029
  Potency: inactive
AS120
  Potency: inactive
ATS189
  Potency: inactive
ATS95
  Potency: inactive
C2A
  Potency: inactive
CP185
  Potency: inactive
CP191
  Potency: inactive
CP192
  Potency: inactive
CP194
  Potency: inactive

## CCS(=O)(=O)C(C)(C)S(=O)(=O)CC
[1]; [2]
  activity, negative = inhibition: 9.89%
[1]; [3]
  activity, negative = inhibition: 19.2%
3D7
  Potency: inactive
7G8
  Potency: inactive
AA1029
  Potency: inactive
AS120
  Potency: inactive
ATS189
  Potency: inactive
ATS95
  Potency: inactive
C2A
  Potency: inactive
CP185
  Potency: inactive
CP191
  Potency: inactive
CP192
  Potency: inactive
CP194
  Potency: inactive

## NC(=O)CN1CCCC1=O
[1]; at 12.8 µM (top of the series), parasite line A
  activity, negative = inhibition: -0.277%
[1]; at 12.8 µM (top of the series), parasite line B
  activity, negative = inhibition: 13.3%
3D7
  Potency: inactive
7G8
  Potency: inactive
AA1029
  Potency: inactive
AS120
  Potency: inactive
ATS189
  Potency: inactive
ATS95
  Potency: inactive
C2A
  Potency: inactive
CP185
  Potency: inactive
CP191
  Potency: inactive
CP192
  Potency: inactive
CP194
  Potency: inactive

## CN(C)C(=S)SSC(=S)N(C)C
[1]; parasite line A
  Potency: 2.51 µM (active)
[1]; parasite line B
  Potency: 3.16 µM (active)
3D7
  Potency: 1.58 µM (active)
7G8
  Potency: 1.12 µM (active)
AA1029
  Potency: 2.24 µM (active)
AS120
  Potency: 3.55 µM (active)
ATS189
  Potency: 4.47 µM (active)
ATS95
  Potency: 3.16 µM (active)
C2A
  Potency: 3.16 µM (active)
CP185
  Potency: 2 µM (active)
CP191
  Potency: 3.16 µM (active)
CP192
  Potency: 3.79 µM (active)
CP194
  Potency: 3.38 µM (active)

## CCN(Cc1ccc(Cl)nc1)/C(=C/[N+](=O)[O-])NC
[1]; [2]
  activity, negative = inhibition: 8.19%
[1]; [3]
  activity, negative = inhibition: -9.95%
3D7
  Potency: inactive
7G8
  Potency: inactive
AA1029
  Potency: inactive
AS120
  Potency: inactive
ATS189
  Potency: inactive
ATS95
  Potency: inactive
C2A
  Potency: inactive
CP185
  Potency: inactive
CP191
  Potency: inactive
CP192
  Potency: inactive
CP194
  Potency: inactive

## CCN(CC)C(C)C(=O)c1ccccc1 (stereo not given)
[1]; [2]
  activity, negative = inhibition: -2.34%
[1]; [3]
  activity, negative = inhibition: 12.3%
3D7
  Potency: inactive
7G8
  Potency: inactive
AA1029
  Potency: inactive
AS120
  Potency: inactive
ATS189
  Potency: inactive
ATS95
  Potency: inactive
C2A
  Potency: inactive
CP185
  Potency: inactive
CP191
  Potency: inactive
CP192
  Potency: inactive
CP194
  Potency: inactive

## C[N+]1(CCC(C(N)=O)(c2ccccc2)c2ccccc2)CCCCC1
[1]; [2]
  activity, negative = inhibition: -14.5%
[1]; [3]
  activity, negative = inhibition: -9.8%
3D7
  Potency: inactive
7G8
  Potency: inactive
AA1029
  Potency: inactive
AS120
  Potency: inactive
ATS189
  Potency: inactive
ATS95
  Potency: inactive
C2A
  Potency: inactive
CP185
  Potency: inactive
CP191
  Potency: inactive
CP192
  Potency: inactive
CP194
  Potency: inactive

## CNC(=O)NC(O)C(Cl)(Cl)Cl (stereo not given)
[1]; [2]
  activity, negative = inhibition: 0.151%
[1]; [3]
  activity, negative = inhibition: 3.59%
3D7
  Potency: inactive
7G8
  Potency: inactive
AA1029
  Potency: inactive
AS120
  Potency: inactive
ATS189
  Potency: inactive
ATS95
  Potency: inactive
C2A
  Potency: inactive
CP185
  Potency: inactive
CP191
  Potency: inactive
CP192
  Potency: inactive
CP194
  Potency: inactive
